The list is not random: actives were taken first. Their share in the collection is about 2%.
PG9 Ab binder – small molecules binding HIV-1 gp120 antibody PG9. TR-FRET gp120-PG9 antibody binding. inhibition, % at 6.7 µM. 0.43% of 360,000 active. AID 624416; in the data active = inhibition above about 8.5%
NR1D1 modulator – modulators of human Rev-erb alpha DNA binding | AID 1259318 | Rev-erbα–FITC-DNA binding, fluorescence polarization, 90 min | P20393 | activity, % at 10 µM | 0.79% of 370,000 active;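 active = activity above about 14%, limit read from the data; passing the limit was not always enough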
ABCB6 inh MLPCN – human ABCB6 transporter inhibition | AID 602162 | fluorescence ratio to DMSO, % at 10 µM | Q9NP58 | 0.19% of 360,000 active | K562-ABCB6 porphyrin accumulation, flow cytometry, 1 h; hits give low values;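 active = fluorescence ratio to DMSO below 75%, the collection mean minus 3 SD; inconclusive = too few cells collected in the well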;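 also: signal is porphyrin accumulated inside mitochondria; lower ratio means ABCB6 inhibition with less porphyrin fluorescence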
VLA-4 inh – inhibition in a human VLA-4 binding assay | P13612 | VLA-4 expressing cells, ligand binding flow cytometry | inhibition, % (about 7 µM as worked out from the volumes in the protocol) | 0.2% of 330,000 active | AID 2557; in the data active = inhibition above about 50%
Target sequence (P13612 whole entry, looked up): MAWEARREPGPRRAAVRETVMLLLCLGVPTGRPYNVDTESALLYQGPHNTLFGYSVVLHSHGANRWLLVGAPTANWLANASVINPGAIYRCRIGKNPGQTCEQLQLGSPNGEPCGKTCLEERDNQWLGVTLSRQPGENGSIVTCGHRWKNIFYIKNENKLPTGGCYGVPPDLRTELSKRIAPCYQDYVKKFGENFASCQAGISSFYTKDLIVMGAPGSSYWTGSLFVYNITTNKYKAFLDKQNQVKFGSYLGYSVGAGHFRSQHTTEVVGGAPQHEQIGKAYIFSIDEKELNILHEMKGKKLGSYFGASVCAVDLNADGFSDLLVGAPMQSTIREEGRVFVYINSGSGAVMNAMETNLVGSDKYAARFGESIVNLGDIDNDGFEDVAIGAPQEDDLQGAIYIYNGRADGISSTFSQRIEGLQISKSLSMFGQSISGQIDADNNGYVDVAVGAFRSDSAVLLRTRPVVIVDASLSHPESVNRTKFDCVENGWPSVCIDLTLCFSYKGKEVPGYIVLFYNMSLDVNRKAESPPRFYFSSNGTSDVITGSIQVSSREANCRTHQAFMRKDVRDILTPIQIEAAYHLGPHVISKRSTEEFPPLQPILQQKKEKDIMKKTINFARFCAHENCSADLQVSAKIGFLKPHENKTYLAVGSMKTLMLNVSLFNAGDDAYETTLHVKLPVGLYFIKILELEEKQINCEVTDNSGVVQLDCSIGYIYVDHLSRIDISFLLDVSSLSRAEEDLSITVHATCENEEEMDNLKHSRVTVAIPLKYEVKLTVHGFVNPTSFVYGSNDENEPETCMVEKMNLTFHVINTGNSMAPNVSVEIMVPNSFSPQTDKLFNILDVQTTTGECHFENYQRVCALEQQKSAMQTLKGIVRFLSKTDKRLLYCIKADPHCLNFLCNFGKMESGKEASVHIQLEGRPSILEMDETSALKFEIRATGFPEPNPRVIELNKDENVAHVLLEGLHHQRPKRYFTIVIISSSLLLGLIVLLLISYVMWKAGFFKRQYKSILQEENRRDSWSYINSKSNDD
Granule exo inh – blocks lytic granule exocytosis; TALL-104 LAMP-1 surface exposure, flow cytometry; cells stimulated with thapsigargin and PMA; inhibition, % at 10 µM; 0.66% of 360,000 active; AID 651702;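 active = inhibition above about 55%, limit read from the data; inconclusive = no clear call, values can overlap the other calls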
Rev-erbA confirm – confirmation of modulators of human Rev-erb alpha DNA binding | shares compounds with NR1D1 modulator | Rev-erb alpha FITC-DNA binding, fluorescence polarization, 90 min | activation, % at 25 µM | 61% of 3,000 active | AID 1259319;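 active = activation at or above a set limit, or at least 3 SD above the negative control mean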
RORg DNA counter – counter-screen for Rev-erb alpha modulators: RORgamma DNA binding; shares compounds with NR1D1 modulator; AID 1259320; 8% of 910 active; purified RORgamma protein-FITC-DNA binding, fluorescence polarization; IC50, µM;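 active = Compounds whose fitted half-maximal concentration for disrupting protein-DNA binding is below 10 micromolar; the record names Rev-erb in its text, so the target is in doubt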
Large screens that a line does not name were inactive (follow-up assays come after a bar, where shown).

CCOC(=O)c1ccc(N/C=C\C(=O)c2cccc(OC)c2)cc1	NR1D1 modulator 27 | Rev-erbA confirm inactive
CC1(c2nnnn2Cc2ccccc2)CCSCC(=O)N1Cc1cccs1 (configuration not stated)	none (no result: PG9 Ab binder, ABCB6 inh MLPCN, VLA-4 inh, Granule exo inh)
COc1ccc(C(=O)NCCNc2nc3cc(C)cc(C)c3cc2C#N)nc1	NR1D1 modulator 23 (no result: ABCB6 inh MLPCN, VLA-4 inh) | Rev-erbA confirm 45 | RORg DNA counter inactive
COc1ccc(CCNC(=O)CCCn2c(=S)[nH]c3cc4c(cc3c2=O)OCO4)cc1OC	none (no result: VLA-4 inh)
COc1ccc(-n2c(=O)[nH]cc(C(=O)Nc3ccc4c(c3)OCCO4)c2=O)cc1	none
CCC(CC)COC(=O)C1=C(C)NC(=O)NC1c1ccccc1Br (configuration not stated)	NR1D1 modulator 16.5 | Rev-erbA confirm inactive
O=C(NC1CC1)c1cc2c(s1)CS(=O)(=O)C2	none
Cc1c(/C(O)=C2/C(=O)C(=O)N(CCN3CCOCC3)C2c2cccs2)cnn1-c1ccccc1 (configuration not stated)	NR1D1 modulator 21 | Rev-erbA confirm 26
O=C(O)[C@@H](S)[C@@H](S)C(=O)O	none (no result: PG9 Ab binder, ABCB6 inh MLPCN, VLA-4 inh, Granule exo inh)
COC(=O)c1cccc(C23CC4(C2)[C@H](CN(C)[C@@H]4c2ccccc2)C3c2ccccc2)c1 (some centres not stated)	NR1D1 modulator 22.1 | Rev-erbA confirm 41.4
CCOC(=O)c1c(-c2ccccc2)csc1NC(=O)/C(C#N)=C\c1ccc(O)c(OC)c1	NR1D1 modulator 42 (no result: VLA-4 inh) | Rev-erbA confirm 12
O=C(O)c1ccc(NC(=O)C2C3CCC(O3)C2C(=O)O)cc1 (configuration not stated)	none
COc1ccc(-c2sc3cc(OC)ccc3c2-c2ccc(OCCN3CCCCC3)cc2)cc1	none (no result: VLA-4 inh)
COc1ccc(/C=C(\C#N)C(=O)N=CN(C)C)cc1	none
CC(C)C(NC(=O)OC(C)(C)C)C(=O)NC(CCC(=O)OCc1ccccc1)C(N)=O (configuration not stated)	none
CCOC(=O)/C(=C\C=C1/Sc2cc(OCC)c(OCC)cc2N1CC)C(C)=O	NR1D1 modulator 112 | Rev-erbA confirm 42 | RORg DNA counter inactive
O=S1(=O)c2ccc(Br)cc2OC[C@H](Cc2ccccc2)N1Cc1cn(CCC2OCCCO2)nn1	none (no result: PG9 Ab binder, ABCB6 inh MLPCN, VLA-4 inh, Granule exo inh)
CCN(CC)c1ccc(/C=C(\C#N)c2ccccn2)cc1	none (no result: PG9 Ab binder, NR1D1 modulator)
COC(=O)[C@]12C[C@H](CC(=O)NCCc3ccccc3OC)C(=O)N(Cc3ccc(Cl)cc3Cl)C1=C[C@H](C1CCCC1)O[C@@H]2C	none (no result: PG9 Ab binder, ABCB6 inh MLPCN, VLA-4 inh, Granule exo inh)
COC(=O)c1ccc(/C=C(\C#N)C(=O)NC(C)c2ccccc2)cc1 (configuration not stated)	none
O=c1c2ccccc2c(C=NCc2ccccn2)c(O)n1-c1ccccc1	NR1D1 modulator 69 | Rev-erbA confirm 20
S=c1nc(SCc2ccccc2)[nH]c2ccccc12	NR1D1 modulator 29 | Rev-erbA confirm inactive
CCCSc1nc(N)c(C#N)c(-c2ccc(C)cc2)c1C#N	NR1D1 modulator 66 | Rev-erbA confirm 32
CO[C@H]([C@H](C)/C=C/N(C)C=O)[C@@H](C)C(=O)CC[C@H](C)[C@H](O)[C@H](C)[C@H]1OC(=O)/C=C/C(C)=C/C[C@H](O)C[C@@H]2C=CC[C@@H](C[C@H](OC)[C@@H](CO)[C@@H](OC)C[C@@H](OC)[C@@H]1C)O2	none (no result: PG9 Ab binder, ABCB6 inh MLPCN, VLA-4 inh, Granule exo inh)
CC(=O)c1cnc2cc(-c3cccc(Br)c3)nn2c1C	NR1D1 modulator 24 | Rev-erbA confirm inactive
CCOC(=O)c1nn(-c2ccccc2)c(=O)cc1SC1CCCCC1	NR1D1 modulator 29 | Rev-erbA confirm 26
O=C(Nc1ccc(F)cc1)Nc1ccc(Oc2ncnc3cc(Cl)ccc23)nc1	NR1D1 modulator 51 | Rev-erbA confirm inactive
O=C(Nc1cccc2ccccc12)N1CCN(c2ccc(F)cc2)CC1	NR1D1 modulator 26 | Rev-erbA confirm inactive
O=C(/C=C(\Nc1cccc(Cl)c1)c1ccccc1)c1ccccc1	none (no result: ABCB6 inh MLPCN, VLA-4 inh, Granule exo inh)
COc1cccc(C(=O)n2ccc3ccc(-c4ccc5ccn(C(=O)c6cccc(OC)c6)c5c4)cc32)c1	NR1D1 modulator 44 (no result: PG9 Ab binder, ABCB6 inh MLPCN, VLA-4 inh, Granule exo inh) | Rev-erbA confirm 85 | RORg DNA counter inactive
C#CCNC(=O)C[C@H]1C[C@@]2(C(=O)OC)C(=C[C@H](C3CCCC3)O[C@@H]2C)N(Cc2cccc3ccccc23)C1=O	none (no result: PG9 Ab binder, ABCB6 inh MLPCN, VLA-4 inh, Granule exo inh)
Cc1cccc(CCNC(=O)c2ccc3c(c2)ncn3C2CCCCC2)c1	none (no result: PG9 Ab binder, ABCB6 inh MLPCN, VLA-4 inh, Granule exo inh)
COc1cc(OC)c(C(=O)OCC(=O)c2ccc3c(c2)NC(=O)CO3)cc1OC	none
COc1ccc(-c2ccc(C3C(C#N)=C(N)Oc4n[nH]c(C)c43)o2)cc1 (configuration not stated)	NR1D1 modulator 22 | Rev-erbA confirm 19
CCN(CC)C(=O)c1ncn2c1C(=O)N[C@H](C)C2	none (no result: ABCB6 inh MLPCN, VLA-4 inh, Granule exo inh)
CSc1ncccc1C(=O)OCC(=O)c1ccc2c(c1)NC(=O)CO2	NR1D1 modulator 40 | Rev-erbA confirm inactive
CS(=O)(=O)c1ccc(C(=O)Nc2ccc(N3CCCCC3)cc2)c(Cl)c1	none
O=C1N2CCc3ccccc3C2CS(=O)(=O)N1Cc1ccc(F)cc1 (configuration not stated)	none (no result: PG9 Ab binder, ABCB6 inh MLPCN, VLA-4 inh, Granule exo inh)
Cc1cc(=O)oc2cc(OCC(=O)Nc3ccc(F)cc3F)ccc12	NR1D1 modulator 20.9 (no result: VLA-4 inh) | Rev-erbA confirm inactive
O=C(Nc1ccc(-c2nc3cc(Cl)ccc3c(=O)o2)cc1)c1ccco1	NR1D1 modulator 27 | Rev-erbA confirm inactive
COC(=O)c1c(NC(=O)c2ccc(Br)s2)sc2c1CCC2	NR1D1 modulator 25 | Rev-erbA confirm 28
O=C(NCCc1c[nH]c2ccccc12)c1ccc(Sc2ccccc2Cl)c([N+](=O)[O-])c1	none (no result: PG9 Ab binder, ABCB6 inh MLPCN, VLA-4 inh, Granule exo inh)
O=C(Nc1ccc(Oc2ccccc2)cc1)c1csc(COCCO)n1	NR1D1 modulator 15 (no result: VLA-4 inh) | Rev-erbA confirm inactive
COC(=O)[C@]12C[C@H](CC(=O)N3CCOCC3)C(=O)N(CCC3=CCCCC3)C1=C[C@H](C(C)C)O[C@@H]2C1CC1	none (no result: PG9 Ab binder, ABCB6 inh MLPCN, VLA-4 inh, Granule exo inh)
COC(=O)C[C@H]1CC[C@H]2[C@H](COc3ccc(NC(=O)c4cccs4)cc3C(=O)N2C)O1	none (no result: PG9 Ab binder, ABCB6 inh MLPCN, VLA-4 inh, Granule exo inh)
Oc1cccnc1SCc1ccccc1	none
O=C(c1ccco1)N1CCN(C(=O)N2CCOCC2)CC1	none
COc1ccc(CN(Cc2cc3cc(OC)c(OC)cc3[nH]c2=O)C(=O)NC2CCCCC2)cc1	NR1D1 modulator 50 | Rev-erbA confirm 78 | RORg DNA counter inactive
COc1ccccc1C(=O)Nc1nnc(-c2ccc(F)cc2)s1	NR1D1 modulator 36.1 | Rev-erbA confirm 38.6 | RORg DNA counter inactive
COc1ccc(Cc2nc3ccccc3n2CC(=O)N/N=C/c2ccc(C)cc2O)cc1OC	NR1D1 modulator 34 | Rev-erbA confirm 45 | RORg DNA counter inactive
COc1ccc(-c2oc(=O)c3cc(OC)c(OC)cc3c2C#CC2(O)CCCCC2)cc1	NR1D1 modulator 27.0 | Rev-erbA confirm inactive
COc1ccccc1N(C(=O)c1snc(C(N)=O)c1N)C(C(=O)NC1CCCC1)c1ccc(N(C)C)cc1 (configuration not stated)	NR1D1 modulator 36.2 | Rev-erbA confirm inactive

Screens from PubChem BioAssay.
